Test [1] in a line: qHTS drug screen for cell cycle checkpoint inhibitors in PARPi-resistant BRCA-mutant ovarian cancer cell lines. (AID 1963452; calls by dose curve). As to conditions: PEO1/OlaR viability, CellTiter-Glo luminescence, 96 h, stronger effect = lower value. A digest of the protocol: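 PEO1, PEO4 and PEO1/OlaR ovarian cancer cells, 600 per well, exposed 96 h at 37C to a dilution series. Viability read by CellTiter-Glo luminescence, normalized to DMSO and empty wells; activity summarized as Z-AUC.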
(In qHTS, concentration-response curves come from the screen itself.)

Test [2] can be described thus: qHTS profiling for inhibitors of Plasmodium falciparum proliferation (AID 504749).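 For activity, negative = inhibition: 0% = DMSO vehicle and full inhibition = artemisinin control.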 Note: nearly all actives have a fitted effect of over 60% in size. Note: potency is the fitted concentration of half-maximal effect. As to conditions: P. falciparum in erythrocytes, SYBR Green DNA, 72 h. A digest of the protocol: (§1)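 Three-day growth assay of blood-stage parasites in erythrocytes (0.3% parasitemia, 2.5% hematocrit) at 37 C, 5% CO2, quantified by SYBR Green DNA staining after overnight detergent lysis.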

Another test deals with 3D7. The description is as above. Particulars: P. falciparum in erythrocytes, SYBR Green DNA, 72 h; series mostly up to 28.7 µM. A digest of the protocol: as §1
For a further test, the system named is 7G8. The description is as above. As to conditions: P. falciparum in erythrocytes, SYBR Green DNA, 72 h; series mostly up to 28.7 µM. The method, boiled down:
as §1

The next test relates to AA1029. The test is described as above. As to conditions: P. falciparum in erythrocytes, SYBR Green DNA, 72 h; series mostly up to 28.7 µM. The method, boiled down: as §1
The subject of another test is AS120. The description is as above. As to conditions: P. falciparum in erythrocytes, SYBR Green DNA, 72 h; series mostly up to 28.7 µM. The method, boiled down: as §1
A further test concerns ATS189. The description is as above. Particulars: P. falciparum in erythrocytes, SYBR Green DNA, 72 h; series mostly up to 28.7 µM. The method, boiled down:
as §1

The subject of a further test is ATS95. Described as above. As to conditions: P. falciparum in erythrocytes, SYBR Green DNA, 72 h; series mostly up to 28.7 µM. The method, boiled down: as §1
Another test relates to CP185. The description is as above. Particulars: P. falciparum in erythrocytes, SYBR Green DNA, 72 h; series mostly up to 28.7 µM. A digest of the protocol:
as §1

The next test concerns CP191. Described as above. Particulars: P. falciparum in erythrocytes, SYBR Green DNA, 72 h; series mostly up to 28.7 µM. A digest of the protocol: as §1
A further test relates to CP192. The test is described as above. As to conditions: P. falciparum in erythrocytes, SYBR Green DNA, 72 h; series mostly up to 28.7 µM. The method, boiled down: as §1
The next test concerns CP194. The description is as above. As to conditions: P. falciparum in erythrocytes, SYBR Green DNA, 72 h; series mostly up to 28.7 µM. A digest of the protocol:
as §1

The next test deals with C2A. The test is described as above. Particulars: P. falciparum in erythrocytes, SYBR Green DNA, 72 h; series mostly up to 28.7 µM. The method, boiled down:
as §1

The test system of a further test is CP201. The description is as above. Particulars: P. falciparum in erythrocytes, SYBR Green DNA, 72 h; series mostly up to 28.7 µM. A digest of the protocol:
as §1

A short description of test [3]: qHTS for identification of novel therapeutic agents for treatment of microphthalmiaassociated transcription factor (MiT) renal cell carcinoma (RCC) (AID 1963991). Particulars: CellTiter-Glo, 48 h, stronger effect = lower value. The method, boiled down:
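Three TFE3-fusion RCC lines (UOK109, UOK124, UOK145), 500 cells/well in complete medium, were treated with MIPE 4.0 compounds for 48 hours at 37 C. Viability was by CellTiter-Glo luminescence, normalized to DMSO (100%) and empty wells (0%); curves fitted over 11 concentrations.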

Where [4] appears, read: measured here: PEO1 parental Z-AUC.
[5] abbreviates: at 28.7 µM (top of the series), parasite line A.
The mark [6] stands for this setting: at 28.7 µM (top of the series), parasite line B.
The mark [7] stands for this setting: TFE3-RCC UOK109 viability, measured here: UOK109 Z-AUC.
Setting [8] is: TFE3-RCC viability, measured here: UOK124 Z-AUC.
Setting [9] is: TFE3-RCC viability, measured here: UOK145 Z-AUC.

Records with an inconclusive call do not appear. Activity calls are given as the source filed them. Unless noted, calls come from the whole dose curve; as a rule, active = well fitted inhibition curve with a large enough effect; inconclusive = small, poorly fitted or top-dose-only effect; inactive = flat fitted curve, though single readings scatter.

For `Clc1ccc(C(Cn2ccnc2)OCc2ccsc2Cl)c(Cl)c1` (stereo unspecified), the Z-AUC was -0.189 (inactive) in test [1], -0.0624 in test [1] (setting [4]) and 0.0924 in test [1] (measured here: PEO4 Z-AUC). The Potency in [2] (parasite line A) was 2.82 µM (active); in test [2] (parasite line B) it was 2.82 µM (active); in the test with 3D7, 2.51 µM (active); in the test with 7G8, 0.447 µM (active); with AA1029, 7.94 µM (active); with AS120, 1.12 µM (active). The Potency in the test on ATS189 is 6.31 µM (active); in the test with ATS95, 7.08 µM (active); in the test on CP185, 7.94 µM (active); in the test with CP191, 7.08 µM (active); in the test on CP192 it was 16.9 µM (active); with CP194, 8.49 µM (active).
For the compound `Cn1c(NCCN(CCO)CCCc2ccc([N+](=O)[O-])cc2)cc(=O)n(C)c1=O`, the activity, negative = inhibition in test [2] (setting [5]) is 6.79% (inactive); in test [2] (setting [6]), 16.9% (inactive). Moreover, the Potency entry in the test with 3D7, in the test on AA1029, in the test on AS120, in the test on ATS189, with ATS95 and in the test on C2A was “inactive” in each case. Besides, the Potency entry in the test with CP185, in the test with CP192, in the test with CP194 and with CP201 was “inactive” throughout.
Regarding `Cc1nccn1CC1CCc2c(c3ccccc3n2C)C1=O` (stereo unspecified), the z-score was 0.748 in test [3] (setting [7]), 0.745 in test [3] (setting [8]) and 0.411 in test [3] (setting [9]).
Take `N=C(N=C(N)N)N1CCOCC1`: the activity, negative = inhibition in test [2] (at 12.8 µM (top of the series), parasite line A) is -9.52% (inactive); in [2] (at 12.8 µM (top of the series), parasite line B), 11.1% (inactive). Also, the Potency entry in the test with 3D7, with 7G8, in the test with AA1029, with ATS189, in the test on ATS95 and in the test with C2A was “inactive” in each case. Further, the Potency entry in the test on CP185, with CP191, in the test with CP192, with CP194 and in the test with CP201 was “inactive” each time.
Regarding `C=CCc1cc(OC)c(O)c(C(=O)NCCO)c1`, the z-score in test [3] (setting [7]) was 0.957; in test [3] (setting [8]) it was 0.641; in [3] (setting [9]), 1.25. Further, the activity, negative = inhibition in [2] (setting [5]) is 6.75% (inactive); in test [2] (setting [6]) it was 10.3% (inactive). Further, the Potency result with 3D7, in the test with 7G8, with AA1029, in the test with AS120, in the test on ATS189 and in the test with ATS95 was “inactive” each time. Further, the Potency result in the test with C2A, in the test with CP185, in the test on CP191, in the test with CP192, in the test on CP194 and with CP201 was “inactive” in each case.
Take `Cc1cc(=O)c2c(O)c3c(O)cc(=O)c4c3c3c(cc(O)c1c23)C(C)(C)C=4O`: the Potency is 2.51 µM (active) in test [2] (parasite line A); 1 µM (active) in test [2] (parasite line B); 1.58 µM (active) in the test on 3D7; 1.78 µM (active) in the test on AA1029; 1.78 µM (active) in the test on AS120; 1.41 µM (active) in the test with ATS189. Also, the Potency was 2 µM (active) in the test with ATS95; 1.58 µM (active) in the test on C2A; 1.58 µM (active) in the test with CP185; 1.12 µM (active) with CP191; 2.69 µM (active) in the test with CP194.
In the case of `CC1(C)CCC(C)(C)c2cc(NC(=O)c3ccc(C(=O)O)cc3)ccc21`, the figures for the Z-AUC in test [1], in test [1] (setting [4]) and in test [1] (measured here: PEO4 Z-AUC) were 0.358 (inactive), 0.445 and -0.341, respectively. For the same compound, the values for the activity, negative = inhibition in test [2] (setting [5]) and in test [2] (setting [6]) were -1.01% (inactive) and -5.09% (inactive), respectively. The Potency entry in the test on 3D7, with AA1029, with AS120, with ATS189, in the test on ATS95 and with C2A was “inactive” throughout. In addition, the Potency entry in the test on CP185, with CP191, in the test with CP192, in the test on CP194 and in the test with CP201 was “inactive” throughout.
For `O=C1CCc2ccc(OCCCCN3CCN(c4cccc(Cl)c4Cl)CC3)cc2N1`, the Z-AUC in [1] was -1.31 (inactive); in test [1] (setting [4]) it was -0.72; in test [1] (measured here: PEO4 Z-AUC), -1.21. The Potency with 7G8 was 12.6 µM (active); in the test with CP191, 8.91 µM (active). In addition, the Potency result in the test with CP192, with CP194 and with CP201 was “inactive” throughout.
On to `O=C(CS(=O)Cc1ccco1)NCC=CCOc1cc(CN2CCCCC2)ccn1` (stereo unspecified), for which the values for the z-score in [3] (setting [7]), in test [3] (setting [8]) and in test [3] (setting [9]) were 0.673, 0.332 and 0.715, respectively. The values for the activity, negative = inhibition in [2] (setting [5]) and in test [2] (setting [6]) were 3.29% (inactive) and -5.5% (inactive), respectively. In addition, the Potency result in the test with 3D7, in the test on 7G8, in the test with AA1029, with AS120, in the test on ATS189 and in the test on ATS95 was “inactive” in each case. The Potency result with C2A, in the test on CP185, with CP192, with CP194 and in the test with CP201 was “inactive” each time.
In the case of `CCN(CCO)CCCC(C)Nc1ccnc2cc(Cl)ccc12` (stereo unspecified), the figures for the Z-AUC in test [1], in [1] (setting [4]) and in [1] (measured here: PEO4 Z-AUC) were 1.8 (inactive), 1.41 and 1.84, respectively. Moreover, the Potency in test [2] (parasite line A) was 0.708 µM (active); in [2] (parasite line B) it was 1 µM (active); with 3D7 it was 0.562 µM (active). In addition, the Potency entry in the test on AA1029, in the test on AS120, with ATS189, in the test with ATS95, in the test on C2A and in the test with CP185 was “inactive” in each case. In addition, the Potency result with CP191, with CP192, in the test with CP194 and in the test on CP201 was “inactive” each time.
In the case of `Cc1nc(Nc2ncc(C(=O)Nc3c(C)cccc3Cl)s2)cc(N2CCN(CCO)CC2)n1`, the Z-AUC was -3.38 (inactive) in test [1], -2.38 in [1] (setting [4]) and -0.444 in [1] (measured here: PEO4 Z-AUC). In test [2] (setting [6]), the activity, negative = inhibition was -17.2% (inactive). In addition, the Potency is 5.62 µM (active) in the test on 7G8 and 12.6 µM (active) in the test on AS120. Moreover, the Potency entry in the test with CP192 and with CP201 was “inactive” each time.
Regarding `C[C@]12CCC(=O)C=C1CC[C@@H]1[C@H]2[C@@H](O)C[C@@]2(C)[C@H]1CC[C@]2(O)C(=O)CO`, the activity, negative = inhibition is 9.9% (inactive) in test [2] (setting [5]) and 19.1% (inactive) in test [2] (setting [6]). Moreover, the Potency entry in the test with 3D7, with 7G8, in the test with AA1029, in the test with AS120, in the test on ATS189 and with ATS95 was “inactive” each time. Also, the Potency entry in the test with C2A, with CP185, with CP191, with CP192, in the test on CP194 and in the test with CP201 was “inactive” in each case.
Consider `Cc1cc(C2CCCCC2)n(O)c(=O)c1`, for which the results for the Z-AUC in test [1], in [1] (setting [4]) and in test [1] (measured here: PEO4 Z-AUC) were 0.662 (inactive), 0.159 and -0.0703, respectively. In addition, the Potency was 3.55 µM (active) in test [2] (parasite line B), 3.16 µM (active) in the test with 7G8, 3.55 µM (active) with AS120 and 3.16 µM (active) in the test with CP191.

These data come from PubChem BioAssay (NCATS).
